Activity calls are given as the source filed them. How the source made its calls: active means hit-call score of the fitted dose curve at least 0.9, where 1 is the maximum; inactive means score below 0.9.
Assays:
[1] = molecular target: CCAAT/enhancer-binding protein beta (Homo sapiens) (UniProt P17676); test: ATG_C_EBP_CIS: Attagene CIS-FACTORIAL HepG2 Assay for human CCAAT/Enhancer Binding Protein (C/EBP) beta (AID 2282927); conditions: HepG2 Attagene cis-factorial transcription factor reporter; actives raise or lower the signal
Procedure, shortened: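 Chemical-treated HepG2 cells (24 h) bearing cis-regulated reporter constructs were processed for total RNA, then reverse transcription, PCR amplification, fluorescent primer extension and fragment analysis; gain- and loss-of-signal were fitted against DMSO.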

[2] = ATG_CMV_CIS: Attagene CIS-FACTORIAL HepG2 Assay for human CMV (Internal Marker) (AID 2282928); conditions: HepG2 CMV promoter reporter, transcription factor profiling; actives raise or lower the signal;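 further: endpoint acts as a background internal control marker rather than a target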
Procedure, shortened: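 Fluorescence intensity of RT-PCR-derived reporter fragments, resolved by capillary electrophoresis, gives the signal. HepG2 liver cells bearing transfected cis-element reporters were treated 24 h; activity in either direction was fit relative to DMSO-treated controls.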

[3] = ATG_AP_1_CIS: Attagene CIS-FACTORIAL HepG2 Assay for human Activator Protein 1 (AP-1) (AID 2282931); conditions: HepG2 Attagene cis-factorial AP-1 reporter mRNA; actives raise or lower the signal
Procedure, shortened: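 HepG2 cells transiently transfected with cis-element-driven reporter transcription units, dosed for 24 hours. Reporter mRNA measured by RT-PCR, 6-FAM labelling, HpaI digestion and capillary electrophoresis. Bidirectional fitting against DMSO baseline.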

[4] = ATG_AP_2_CIS: Attagene CIS-FACTORIAL HepG2 Assay for human Activator Protein 2 (AP-2) (AID 2282932); conditions: HepG2 AP-2 cis-reporter, Attagene transcription factor profiling; actives raise or lower the signal
Procedure, shortened: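 Cells (HepG2) transfected with promoter-driven reporter constructs, treated 24 h. Total RNA reverse-transcribed, reporter cDNA PCR-amplified, FAM-labelled by primer extension, digested, resolved by capillary electrophoresis. Activity fitted both directions versus DMSO.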

[5] = ATG_BRE_CIS: Attagene CIS-FACTORIAL HepG2 Assay for human Bone Morphogenetic Protein (BMP) Response Element (BRE) (AID 2282933); conditions: HepG2 BMP response element reporter, Attagene transcription factor profiling; actives raise or lower the signal
Procedure, shortened: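 Endogenous transcription factor activity at a BMP response element was monitored in transfected HepG2 cells 24 h after dosing. Fluorescent RT-PCR products were resolved by capillary electrophoresis, and activity was fitted in both directions versus DMSO.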

[6] = ATG_E_Box_CIS: Attagene CIS-FACTORIAL HepG2 Assay for human Enhancer Box (E-box) (AID 2282936); conditions: HepG2 E-box cis-reporter transcription, actives raise or lower the signal
Procedure, shortened: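 Endogenous transcription factor activity was sensed in human HepG2 liver cells through transfected cis-promoter reporter units. After 24 h of dosing, total RNA was reverse-transcribed and reporter cDNA resolved by capillary electrophoresis.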

[7] = ATG_M_61_CIS: Attagene CIS-FACTORIAL HepG2 Assay for M61 Transcription Factor (Internal Marker) (AID 2282937); conditions: HepG2 Attagene CIS-FACTORIAL M61 internal marker reporter; actives raise or lower the signal
Procedure, shortened: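 HepG2 cells transiently transfected with multiplexed cis-promoter reporter units reporting endogenous transcription factor activity, measured 24 h after dosing. Reporter mRNA quantified by RT-PCR and capillary electrophoresis; bidirectional fit against DMSO baseline.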

[8] = ATG_EGR_CIS: Attagene CIS-FACTORIAL HepG2 Assay for human Early Growth Response 1 (EGR1) (AID 2282938); conditions: HepG2 Attagene CIS-FACTORIAL EGR reporter mRNA; actives raise or lower the signal
Procedure, shortened: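 HepG2 cells transiently transfected with cis-element-driven multiplexed reporter units, dosed for 24 h. EGR1-element reporter mRNA quantified by RT-PCR, 6-FAM labelling, HpaI digestion and capillary electrophoresis; bidirectional fit versus DMSO.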

[9] = ATG_Ets_CIS: Attagene CIS-FACTORIAL HepG2 Assay for human Erythroblast Transformation Specific (ETS) (AID 2282941); conditions: HepG2 ETS cis-reporter transcription, actives raise or lower the signal
Procedure, shortened: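 Multiplexed reporter transcript profiling: HepG2, 24 h treatment, total RNA to cDNA, PCR, 6-FAM labelling, HpaI cut, capillary electrophoresis. Gain- or loss-of-signal fitted against DMSO.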

[10] = ATG_FoxO_CIS: Attagene CIS-FACTORIAL HepG2 Assay for human Forkhead box O (FoxO) (AID 2282943); conditions: HepG2 Attagene cis-reporter, FoxO element, mRNA; actives raise or lower the signal
Procedure, shortened: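 24 h chemical exposure, HepG2 with transient cis-MRTU transfection. RNA extraction, oligo(dT) RT, reporter-specific PCR, primer-extension labelling, HpaI digestion, CE fragment analysis; bidirectional fit, DMSO baseline.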

[11] = ATG_GATA_CIS: Attagene CIS-FACTORIAL HepG2 Assay for human GATA Binding Protein (AID 2282944); conditions: HepG2 GATA cis-element reporter, Attagene multiplex mRNA; actives raise or lower the signal
Procedure, shortened: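 Endogenous transcription factor activity was captured through cis-promoter-driven reporters in transfected HepG2 cells. After 24 h exposure, reporter transcripts were quantified by RT-PCR with fluorescent capillary electrophoresis, and responses fitted both directions against DMSO.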

[12] = ATG_ISRE_CIS: Attagene CIS-FACTORIAL HepG2 Assay for human Interferon Regulatory Factor 1 (IRF1) binding to an Interferon-Stimulated Response Element (ISRE) (AID 2282948); conditions: HepG2 ISRE cis-reporter (Attagene), mRNA transcription readout; actives raise or lower the signal
Procedure, shortened: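 Signal reflects induction or loss of ISRE-linked reporter mRNA in transiently transfected HepG2 cells after a 24 h treatment, detected by fluorescent RT-PCR fragments on capillary electrophoresis and normalised to DMSO.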

[13] = ATG_M_06_CIS: Attagene CIS-FACTORIAL HepG2 Assay for M06 Transcription Factor (Internal Marker) (AID 2282950); conditions: HepG2 Attagene CIS-FACTORIAL M06 internal marker reporter; actives raise or lower the signal
Procedure, shortened: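 Steps: transfect HepG2 with multiplexed cis-element reporter constructs; dose chemical 24 h; extract RNA with DNase treatment; reverse-transcribe, PCR-amplify, 6-FAM label, HpaI digest; separate fragments by capillary electrophoresis. Activity fitted both directions versus DMSO.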

[14] = ATG_MRE_CIS: Attagene CIS-FACTORIAL HepG2 Assay for human Metal Responsive Element (MRE) (AID 2282954); conditions: HepG2 MRE cis-reporter transcription, Attagene multiplex; actives raise or lower the signal
Procedure, shortened: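 Cells were transfected with cis-promoter reporter transcription units, then dosed for 24 h. RNA was reverse-transcribed, amplified, fluorescently labelled and resolved by capillary electrophoresis, and activity was fitted in both directions relative to DMSO.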

[15] = molecular target: Paired box protein Pax-6 (Homo sapiens) (UniProt P26367); test: ATG_Pax6_CIS: Attagene CIS-FACTORIAL HepG2 Assay for human Paired Box 6 (PAX6) (AID 2282956); conditions: HepG2 CIS-FACTORIAL PAX6 reporter transcription, RNA readout; actives raise or lower the signal
Procedure, shortened: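 Values derive from bidirectional curve fitting of reporter mRNA signal relative to DMSO. HepG2 cells bearing transfected cis-regulated MRTUs were exposed for 24 h; transcripts were read by RT-PCR and capillary electrophoresis.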

[16] = molecular target: Transcription factor Sp1 (Homo sapiens) (UniProt P08047); test: ATG_Sp1_CIS: Attagene CIS-FACTORIAL HepG2 Assay for human Specificity Protein 1 (Sp1) (AID 2282961); conditions: HepG2 Sp1 cis-reporter transcription, actives raise or lower the signal
Procedure, shortened: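 HepG2 cells transiently transfected with multiplexed cis-regulated reporter constructs, chemical exposure 24 h. Reporter mRNA quantified by RT-PCR with capillary electrophoresis; bidirectional fit relative to DMSO.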

[17] = ATG_SREBP_CIS: Attagene CIS-FACTORIAL HepG2 Assay for human Sterol Regulatory Element Binding (SREBP) (AID 2282962); conditions: HepG2 Attagene cis-factorial SREBP reporter, mRNA; actives raise or lower the signal
Procedure, shortened: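 Values derive from bidirectional curve fitting with DMSO as baseline. The underlying measurement is reporter mRNA from cis-element-regulated units in transiently transfected HepG2, quantified by RT-PCR and capillary electrophoresis after 24 h exposure.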

[18] = molecular target: Signal transducer and activator of transcription 3 (Homo sapiens) (UniProt P40763); test: ATG_STAT3_CIS: Attagene CIS-FACTORIAL HepG2 Assay for human Signal Transducer and Activator of Transcription 3 (STAT3) (AID 2282963); conditions: HepG2, Attagene cis-factorial STAT3 reporter transcription; actives raise or lower the signal
Procedure, shortened: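 HepG2, MRTU-transfected, 24 h dosing. RNA → RT → PCR → FAM label → HpaI → CE. Bidirectional fit vs DMSO.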

[19] = ATG_TAL_CIS: Attagene CIS-FACTORIAL HepG2 Assay for human TAL Basal Promoter (AID 2282966); conditions: HepG2 Attagene cis-factorial TAL promoter reporter; actives raise or lower the signal;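 further: background control endpoint measuring basal TAL promoter reporter mRNA not a specific factor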
Procedure, shortened: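 Basal-promoter background-control endpoint from a multiplexed HepG2 reporter panel. Cells were exposed 24 h, then reporter mRNA was read by RT-PCR/CE fluorescence and fitted in both directions relative to DMSO.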

[20] = molecular target: X-box-binding protein 1 (Homo sapiens) (UniProt P17861); test: ATG_Xbp1_CIS: Attagene CIS-FACTORIAL HepG2 Assay for human X-box Binding Protein 1 (XBP1) (AID 2282972); conditions: HepG2 XBP1 cis-element reporter, Attagene multiplex; actives raise or lower the signal
Procedure, shortened: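 Human hepatoma HepG2, cis-element reporter system, 24 h treatment; mRNA quantified by RT-PCR/CE fluorescence; fit relative to DMSO.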

Measured: AC50

Chain of Transcription factor Sp1 (Homo sapiens) (P08047 whole entry, looked up): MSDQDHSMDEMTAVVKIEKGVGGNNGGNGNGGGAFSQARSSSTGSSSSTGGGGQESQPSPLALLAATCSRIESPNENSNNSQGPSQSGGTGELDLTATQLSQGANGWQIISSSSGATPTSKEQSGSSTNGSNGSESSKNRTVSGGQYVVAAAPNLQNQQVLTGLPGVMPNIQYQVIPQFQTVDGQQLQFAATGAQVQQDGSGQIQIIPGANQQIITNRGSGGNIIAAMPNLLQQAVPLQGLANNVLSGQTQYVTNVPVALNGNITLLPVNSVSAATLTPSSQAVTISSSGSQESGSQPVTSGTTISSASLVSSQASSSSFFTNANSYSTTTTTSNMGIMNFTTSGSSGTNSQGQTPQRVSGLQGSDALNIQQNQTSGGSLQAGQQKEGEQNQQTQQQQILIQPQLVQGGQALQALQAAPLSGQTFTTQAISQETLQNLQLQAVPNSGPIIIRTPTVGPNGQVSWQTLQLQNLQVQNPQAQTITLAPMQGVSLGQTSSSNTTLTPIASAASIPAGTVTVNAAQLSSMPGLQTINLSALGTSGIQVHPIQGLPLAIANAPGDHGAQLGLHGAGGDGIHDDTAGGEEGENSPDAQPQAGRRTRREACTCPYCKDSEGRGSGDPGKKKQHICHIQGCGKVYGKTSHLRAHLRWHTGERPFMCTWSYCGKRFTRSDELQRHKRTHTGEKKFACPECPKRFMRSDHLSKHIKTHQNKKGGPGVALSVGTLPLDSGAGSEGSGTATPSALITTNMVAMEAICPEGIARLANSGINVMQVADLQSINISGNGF
Chain of Signal transducer and activator of transcription 3 (Homo sapiens) (P40763 whole entry, looked up): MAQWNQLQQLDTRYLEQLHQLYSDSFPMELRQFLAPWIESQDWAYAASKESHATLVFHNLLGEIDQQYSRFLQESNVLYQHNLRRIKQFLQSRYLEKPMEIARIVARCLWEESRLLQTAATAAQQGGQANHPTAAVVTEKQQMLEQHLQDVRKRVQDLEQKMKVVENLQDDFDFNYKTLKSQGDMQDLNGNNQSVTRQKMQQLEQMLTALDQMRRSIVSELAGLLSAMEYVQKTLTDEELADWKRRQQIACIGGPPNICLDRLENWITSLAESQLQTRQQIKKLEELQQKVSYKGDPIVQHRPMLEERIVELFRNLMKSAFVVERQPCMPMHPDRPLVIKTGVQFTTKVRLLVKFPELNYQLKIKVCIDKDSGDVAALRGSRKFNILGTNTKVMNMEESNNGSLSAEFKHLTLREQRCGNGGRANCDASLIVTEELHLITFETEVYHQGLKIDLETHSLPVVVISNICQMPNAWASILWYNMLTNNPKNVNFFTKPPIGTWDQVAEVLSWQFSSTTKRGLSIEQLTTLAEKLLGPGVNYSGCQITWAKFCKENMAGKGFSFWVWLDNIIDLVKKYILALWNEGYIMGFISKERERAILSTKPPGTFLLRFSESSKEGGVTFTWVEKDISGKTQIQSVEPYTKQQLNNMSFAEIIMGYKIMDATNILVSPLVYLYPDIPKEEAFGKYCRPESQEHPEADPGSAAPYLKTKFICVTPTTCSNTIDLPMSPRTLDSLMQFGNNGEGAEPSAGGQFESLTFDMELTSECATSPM
Chain of X-box-binding protein 1 (Homo sapiens) (P17861 whole entry, looked up): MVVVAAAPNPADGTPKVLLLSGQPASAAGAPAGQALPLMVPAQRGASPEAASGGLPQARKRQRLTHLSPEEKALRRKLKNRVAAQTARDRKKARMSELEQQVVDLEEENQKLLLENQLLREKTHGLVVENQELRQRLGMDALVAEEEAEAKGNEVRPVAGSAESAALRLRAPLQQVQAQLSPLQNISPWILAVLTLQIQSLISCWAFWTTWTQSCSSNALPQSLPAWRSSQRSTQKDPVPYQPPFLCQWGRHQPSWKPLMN
Chain of Paired box protein Pax-6 (Homo sapiens) (P26367 whole entry, looked up): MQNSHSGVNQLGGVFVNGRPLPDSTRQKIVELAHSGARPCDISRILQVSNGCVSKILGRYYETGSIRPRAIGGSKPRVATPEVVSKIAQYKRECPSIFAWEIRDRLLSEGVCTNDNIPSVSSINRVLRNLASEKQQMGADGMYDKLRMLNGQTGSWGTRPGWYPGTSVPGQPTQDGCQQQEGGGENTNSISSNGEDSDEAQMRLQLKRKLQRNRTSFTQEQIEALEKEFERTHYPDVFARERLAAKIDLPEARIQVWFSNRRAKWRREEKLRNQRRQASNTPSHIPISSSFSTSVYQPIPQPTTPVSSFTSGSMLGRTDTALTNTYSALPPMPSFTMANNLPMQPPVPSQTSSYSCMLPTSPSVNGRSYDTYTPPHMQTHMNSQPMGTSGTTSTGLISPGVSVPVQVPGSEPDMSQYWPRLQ
Chain of CCAAT/enhancer-binding protein beta (Homo sapiens) (P17676 whole entry, looked up, the tested form may be a part): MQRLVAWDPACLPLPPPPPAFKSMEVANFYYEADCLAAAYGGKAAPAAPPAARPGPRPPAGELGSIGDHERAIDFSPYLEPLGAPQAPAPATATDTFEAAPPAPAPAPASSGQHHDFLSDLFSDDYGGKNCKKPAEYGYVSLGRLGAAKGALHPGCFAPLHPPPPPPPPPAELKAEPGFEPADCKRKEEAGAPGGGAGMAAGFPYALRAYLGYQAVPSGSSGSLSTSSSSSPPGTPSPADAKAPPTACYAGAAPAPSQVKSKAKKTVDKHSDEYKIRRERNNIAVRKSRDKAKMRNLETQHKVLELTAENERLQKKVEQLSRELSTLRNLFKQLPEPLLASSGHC

c1cc[c]([Bi]([c]2ccccc2)[c]2ccccc2)cc1
inactive: [1] | [2] | [4] | [5] | [6] | [7] | [8] | [9] | [10] | [11] | [12] | [13] | [14] | [15] | [16] | [17] | [18] | [19] | [20]
active: [3] 58.1 µM

CNC(=C[N+](=O)[O-])NCCSCc1csc(CN(C)C)n1
inactive: [1] | [2] | [3] | [4] | [5] | [6] | [7] | [8] | [9] | [10] | [11] | [12] | [13] | [14] | [15] | [16] | [17] | [18] | [19] | [20]

c1cc(N(CC2CO2)CC2CO2)ccc1Cc1ccc(N(CC2CO2)CC2CO2)cc1 (stereo not given)
active: [1] 99.5 µM | [2] 26.6 µM | [3] 54.4 µM | [4] 26.3 µM | [6] 34.3 µM | [8] 18.4 µM | [12] 21.7 µM | [14] 21.3 µM | [15] 9.31 µM | [16] 5.73 µM | [17] 26.4 µM | [20] 6.26 µM
inactive: [5] | [7] | [9] | [10] | [11] | [13] | [18] | [19]

CC=CC(=O)O
inactive: [1] | [2] | [3] | [4] | [5] | [6] | [7] | [8] | [9] | [10] | [11] | [12] | [13] | [14] | [15] | [16] | [17] | [18] | [19] | [20]

From PubChem BioAssay (EPA / NIEHS)
